Results published in PubChem BioAssay (Tox21).
Where “and” joins values, the source holds several entries; their conditions need not be identical. Equal values may be shown once. Inconclusive results are not listed. A number with no mark means an inactive call. Calls of active or inactive are those of the source. Calls come from the whole dose curve.

test: qHTS assay to identify small molecule agonists of the AP-1 signaling pathway - cell viability counter screen (AID 1159525); conditions: ME-180 (cervical carcinoma) AP-1-bla cells viability, ATP luminescence, 5 h; series mostly up to 76.8 µM; viability change, negative = cytotoxic: at the top concentration; note: nearly all actives have a fitted effect of over 55% in size
Description: National Center for Advancing Translational Sciences [NCATS]
NIH Chemical Genomics Center [NCGC]
U.S. Environmental Protection Agency [EPA]
National Institutes of Environmental Health Sciences [NIEHS]
National Toxicology Program [NTP]
U.S. Food and Drug Administration [FDA]
Activator protein-1 (AP-1), a transcription factor, plays an important role in tumor genesis by regulating genes involved in cell proliferation, differentiation, apoptosis, and angiogenesis. AP-1 activity is induced by a complex network of signaling pathways that involves extracellular signals, such as growth factors. The AP-1 protein complex formed from c-Fos and c-Jun binding to the AP-1 response element results in transcriptional activation of genes containing such elements within their promoter.
Low molecular weight molecules have been discovered and developed to modulate various components of these signaling pathways, for example, MAP kinase inhibitors. However, many points of pathway modulation remain untested due to the lack of chemical probes making this signaling locus of general interest.
Using a beta-lactamase reporter-gene under control of the AP-1 response element, a cell-based assay [CellSensor(TM) AP-1-bla ME-180 developed by Invitrogen Corp.] was used to measure EGF-induced signaling. The Tox21 10K library compounds were measured for their ability to positively modulate the action of EC50 EGF on reporter gene activity. Compounds were screened in a 15-pt titration series in 1536-well format. The cytotoxicity of the Tox21 compound library against this cell line was tested in parallel by measuring the intra cellular ATP content in the same wells.
Tox21 Assay Protocol Summary:
2500 cells/5uL in Opti-MEM medium containing 0.5% dialyzed FBS, 0.1 mM NEAA, 1 mM sodium pyruvate and 10 mM HEPES was dispensed into 1536-well black wall/clear bottom plates using a Multidrop dispenser and cells were cultured at 37 degrees Celsius overnight. Next day 23 nL of compounds dissolved in DMSO, positive controls or DMSO were delivered to each well using a pin tool. The plates were incubated at 37 degrees Celsius for 5 hours. 1 uL of LiveBLAzerTM B/G FRET substrate (Solution A+B+C+D) was added to each well using a Flying Reagent Dispenser. After incubated at room temperature for 2.5 hours the plates were measured on an EnVision plate reader at Excitation 405nm, Emission1=460nm and Emission 2=530nm. The %Activity was determined from the ratio of 460nm/530nm.
After the plates were read for Beta-Lactamase assay on Envision; 3 ul Cell Titer Glo (Promega) was added to measure the cytotoxicity and the plates were then incubated at RT in dark for 30 min. The luminescence was read on ViewLux (Perkin Elmer, Shelton, CT) using 6 sec exposure. ViewLux data was expressed as relative luminescence units.
For primary data analysis, raw plate reads for each titration point were first normalized relative to […] EGF control (100%) and DMSO only wells (basal, 0%).
For primary data analysis for viability assay, raw plate reads for each titration point were first normalized Tetra n-octyl ammonium bromide control (-100%) and DMSO (control, 100%).
Potency is the fitted concentration of half-maximal effect.

Row | SMILES | Potency | viability change, negative = cytotoxic
1 | CCC[CH2][Sn]([CH2]CCC)([CH2]CCC)[O]C(=O)c1ccccc1 | 1.23 µM (active) | –
2 | COS(=O)(=O)c1ccc(C)cc1 | – | 4.28%
3 | Oc1ccc2ccc3cccc4ccc1c2c34 | – | -24.1%
4 | CC1(c2ccc(Oc3ccccc3)cc2)OC(=O)N(Nc2ccccc2)C1=O (stereo not given) | – | -9.65%
5 | COc1cccc2c1C(=O)c1c(O)c3c(c(O)c1C2=O)C[C@@](O)(C(=O)CO)CC3OC1CC(N2CCOC(OC)C2)C(O)C(C)O1 (stereo not given in full) | – | -0.321% [at 35.3 µM]
6 | c1ccc2c(c1)[nH]c1cnccc12 | – | -1.65%
7 | Nc1c(Oc2ccccc2)cc(O)c2c1C(=O)c1ccccc1C2=O | – | 0.121% [at 35.3 µM]
8 | C[C@@H]1O[C@@H](O[C@H]2C[C@@H](O)[C@]3(CO)[C@H]4[C@H](O)C[C@]5(C)[C@@H](C6=CC(=O)OC6)CC[C@]5(O)[C@@H]4CC[C@]3(O)C2)[C@H](O)[C@H](O)[C@H]1O | – | -26.3%
9 | ClC1=C(Cl)[C@]2(Cl)[C@@H]3[C@@H](Cl)[C@H](Cl)C[C@@H]3[C@@]1(Cl)C2(Cl)Cl | – | -11.7%
10 | c1ccc2cc3c(cc2c1)-c1cccc2cccc-3c12 | – | 6.75%
11 | O=C(NC(=O)c1c(F)cccc1F)Nc1cc(Cl)c(OC(F)(F)C(F)F)c(Cl)c1 | – | 14.7%
12 | Cc1cccc(OP(=O)(Oc2cccc(C)c2)Oc2cccc(C)c2)c1 | – | -13.7%
13 | N#CSCSC#N | 25.1 µM (active) and 21.7 µM (active) | –
14 | OC(Cc1ccccc1Cl)(Cn1cncn1)C1(Cl)CC1 (stereo not given) | – | -14.1%
15 | CC(Cl)CN(C)C (stereo not given) | – | -8%
16 | Cc1c(Cl)c(=O)oc2cc(OP(=O)(OCCCl)OCCCl)ccc12 | – | -0.813% [at 35.3 µM]
17 | ClC1=C(Cl)[C@]2(Cl)[C@@H]3[C@@H](Cl)[C@@H](Cl)C[C@@H]3[C@@]1(Cl)C2(Cl)Cl | – | 8.15%
18 | ClC1=C(Cl)C2(Cl)C3C(Cl)C(Cl)CC3C1(Cl)C2(Cl)Cl (stereo not given) | 24.5 µM (active) and 34.7 µM (active) | –
19 | N#Cc1c(-c2ccc(Cl)cc2)[nH]c(C(F)(F)F)c1Br | – | -0.577%
20 | C[C@@H]1CC[C@@]2(OC1)O[C@H]1[C@@H](O)[C@H]3[C@@H]4CC[C@H]5C[C@@H](O[C@@H]6O[C@H](CO)[C@H](O[C@@H]7O[C@H](CO)[C@@H](O)[C@H](O[C@@H]8OC[C@@H](O)[C@H](O)[C@H]8O)[C@H]7O[C@@H]7O[C@H](CO)[C@@H](O)[C@H](O[C@@H]8O[C@H](CO)[C@@H](O)[C@H](O)[C@H]8O)[C@H]7O)[C@H](O)[C@H]6O)[C@H](O)C[C@]5(C)[C@H]4CC[C@]3(C)[C@H]1[C@@H]2C | 11.6 µM (active) | –

Row | SMILES | Potency | viability change, negative = cytotoxic
21 | O=[N+]([O-])c1ccc2ccc3cccc4ccc1c2c34 | – | -1.79%
22 | C=COCCCl | – | -0.443%
23 | CN(C)c1ccc(N=Nc2ccccc2)cc1 | – | 4.07%
24 | CC(C)OC(=S)S | – | -6.33%
25 | Cc1cc(SCc2sc(-c3ccc(C(F)(F)F)c(F)c3)nc2C)ccc1OCC(=O)O | – | -26.6%
26 | CCc1nn(C)c(C(=O)NCc2ccc(C(C)(C)C)cc2)c1Cl | 54.9 µM (active) | –
27 | CCC(C)c1cc(C(C)(C)C)cc(-n2nc3ccccc3n2)c1O (stereo not given) | – | -3.58% [at 35.3 µM]
28 | CC1(C)C(/C=C(\Cl)C(F)(F)F)C1C(=O)OC(C#N)c1cccc(Oc2ccccc2)c1 (stereo not given) | – | -5.93%
29 | CCCCCCCCCCCCCN1CC(C)OC(C)C1 (stereo not given) | – | 1.19%
30 | CC(C)OS(C)(=O)=O | – | 3.81%
31 | ClC1=C(Cl)[C@]2(Cl)[C@@H]3[C@@H]4C[C@@H]([C@H]5O[C@@H]45)[C@@H]3[C@@]1(Cl)C2(Cl)Cl | 43.6 µM (active) | –
32 | C[C@]12CC[C@@H]3c4ccc(OC(=O)N(CCCl)CCCl)cc4CC[C@H]3[C@@H]1CC[C@@H]2O | – | -6.76% [at 35.3 µM]
33 | Cc1cc(C(F)(C(F)(F)F)C(F)(F)F)ccc1NC(=O)c1cccc(I)c1C(=O)NC(C)(C)CS(C)(=O)=O | – | -7.63% [at 35.3 µM]
34 | O=C(CBr)c1ccc(O)cc1 | – | -4.26%
35 | CCOP(=S)(OCC)SCS(=O)(=O)CC | – | -1.34%
36 | CCOc1cc(C(C)(C)C)ccc1C1COC(c2c(F)cccc2F)=N1 (stereo not given) | – | -2.43% [at 35.3 µM]
37 | COC12CC[C@@]3(C[C@@H]1C(C)(O)C(C)(C)C)[C@H]1Cc4ccc(O)c5c4[C@@]3(CCN1CC1CC1)[C@H]2O5 (stereo not given in full) | 54.6 µM (active) | –
38 | CC1(C)CC/C(=C/c2ccc(Cl)cc2)C1(O)Cn1cncn1 (stereo not given) | – | -4.85%
39 | Cn1[nH]nnc1=S | – | -13.7%
40 | Cc1ccc(CCl)cc1 | – | 2.06%
